Compound activity (PubChem)
C-LANA FP: blocks KSHV LANA C-terminal domain binding to DNA | MBP-C-LANA/FAM-LBS DNA binding, fluorescence polarization | inhibition, % at 9 µM | 340,000 tested, 0.078% active;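 active = highest replicate inhibition at or above 60% at 9 µM, even if other replicates fall short; inactive = all replicates below 60% inhibition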
Cardiac RTF inh: cardiac RTF calcium desensitization; 340,000 tested, 0.12% active; P19429+P45379; inhibition, % at 7.15 µM; IANBD-labeled cardiac RTF, Ca2+ fluorescence;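 active = inhibition above the mean inhibition of all tested compounds plus 3 SD, cut at about 17% in these data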;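 note: assay run at fixed EC70 calcium of 1.6 mM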
Keap1 Nrf2 FP: inhibitors of human Keap1-Nrf2 protein-protein interaction; AID 504523; Keap1 Kelch-Nrf2 peptide fluorescence polarization, 1536-well; Q14145; 340,000 tested, 0.15% active; inhibition, % at 9.4 µM; in the data active = inhibition above about 12%; inconclusive = no clear call, values can overlap the other calls; inactive = below about 7.3%;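 note: human Keap1 Kelch domain with fluorescein labeled Nrf2 9mer peptide probe; higher means more block of Keap1 binding to Nrf2 peptide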
Target sequence (Q14145 whole entry, looked up, the tested form may be a part): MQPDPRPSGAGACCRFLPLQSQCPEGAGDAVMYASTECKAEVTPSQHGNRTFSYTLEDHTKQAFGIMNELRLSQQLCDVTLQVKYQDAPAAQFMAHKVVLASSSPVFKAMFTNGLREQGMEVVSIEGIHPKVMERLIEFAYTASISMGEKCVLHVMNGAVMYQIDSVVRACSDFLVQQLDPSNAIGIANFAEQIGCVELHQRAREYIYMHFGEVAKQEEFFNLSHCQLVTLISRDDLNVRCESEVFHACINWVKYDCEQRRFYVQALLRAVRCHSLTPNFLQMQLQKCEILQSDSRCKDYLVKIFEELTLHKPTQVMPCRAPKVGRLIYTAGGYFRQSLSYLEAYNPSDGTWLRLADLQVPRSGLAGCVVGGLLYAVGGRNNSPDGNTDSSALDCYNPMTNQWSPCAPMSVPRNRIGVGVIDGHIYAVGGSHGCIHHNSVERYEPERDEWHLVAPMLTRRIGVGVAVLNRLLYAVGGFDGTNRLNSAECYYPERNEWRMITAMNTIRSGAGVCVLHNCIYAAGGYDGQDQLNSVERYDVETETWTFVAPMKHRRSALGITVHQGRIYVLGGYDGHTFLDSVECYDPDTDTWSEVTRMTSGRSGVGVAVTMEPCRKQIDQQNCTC
cardiac RTF act: cardiac RTF calcium sensitization | activation, % at 7.2 µM | AID 493008 | 340,000 tested, 0.24% active | IANBD-labeled TnC RTF fluorescence at EC20 calcium; 0% EC20 calcium, 100% full calcium;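 active = activation above the mean over all tested compounds plus 3 SD, cut at about 30% in these data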;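 note: rise in fluorescence read as greater calcium sensitivity of cardiac thin filaments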
Keap1 TSA: binders of human Keap1 Kelch domain; Keap1 Kelch thermal shift, delta Tm; hits give high values; shares compounds with Keap1 Nrf2 FP; AID 651823; 400 tested, 8% active; max delta Tm, degrees C; in the data active = max delta Tm above about 0.48 degrees C
Dye-only ctr: dye artifact in Keap1 thermal shift counter-screen; shares compounds with Keap1 Nrf2 FP; Sypro Orange dye-only thermal melt, no protein, delta Tm; top dose 26 µM; delta Tm, degrees C (no concentration beside the values); 140 tested, under 10 active; AID 651858;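 active = at highest dose tested, delta Tm positive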
A number is an active result; – = inactive; ? = inconclusive; · = no result given. Shown are actives, neighbours in structure and some others; about 0.5% of the full set was active somewhere.

SMILES	C-LANA FP	Cardiac RTF inh	Keap1 Nrf2 FP	cardiac RTF act	Keap1 TSA	others
Cc1ccc(S(=O)(=O)N2C[C@@H]3[C@H]4CC[C@H](C4)[C@@H]3[C@@H](C)C2CC(=O)c2ccccc2)cc1 (stereo partly specified)	–	–	–	–	·
CCCCOc1ccc(C2OC34CCCCC3C(C#N)(C#N)C2(C#N)C(=N)O4)cc1 (stereo unspecified)	60	–	27	–	–	Dye-only ctr=–
CCOc1cc(/C=N/NC(=O)c2ccc(-c3csc(Nc4ccc(C)cc4)n3)cc2)ccc1OCC(=O)O	–	·	–	·	·
CC1=Nc2ccccc2/C1=C\c1nc(-c2ccccc2)oc1O	–	–	–	–	·
O=C(NCCCN1CCC(Cc2ccccc2)CC1)C1CCN(S(=O)(=O)N2CCC3(CC2)OCCO3)CC1	–	–	–	–	·
COc1ccc(N=Nc2nc3cc(Br)c(Br)cc3n2C)c(OC)c1	–	–	13	47	–
CCOc1ncccc1C(=O)NCc1ccc(OC)c(OC)c1	–	–	–	–	·
N=c1c(C(=O)NC2CCCC2)cc2c(=O)n3ccccc3nc2n1Cc1ccccc1	–	–	?	–	–
Oc1ccc2c(c1)OCC1(O)Cc3cc(O)c(O)cc3C21 (stereo unspecified)	–	–	18	–	–
COc1ccc(N=Nc2ccc(N)nc2N)cc1	–	–	–	–	·
Cc1nc(Cl)c2c(n1)NC1=C(O2)C(=O)CCC1	–	–	28	47	–	Dye-only ctr=–
CCC1(c2ccccc2)NC(=O)N(CC(=O)Nc2ccc(OC)nc2)C1=O (stereo unspecified)	88	–	61	61	–
COc1ccc(C(C)=NNc2ccc([N+](=O)[O-])cc2S(=O)(=O)Nc2ccccc2C(=O)O)c(OC)c1	–	–	32	–	3.3	Dye-only ctr=–
Cc1ccc(NC(=S)NCc2ccc(F)cc2)c(C)c1	–	–	22	–	–	Dye-only ctr=–
O=C1c2cccc3c(O)ccc(c23)C(=O)N1Cc1ccco1	76	–	37	574	–
C=CCOc1ccc(C2OC34CCCCC3C(C#N)(C#N)C2(C#N)C(=N)O4)cc1 (stereo unspecified)	–	–	11	–	–	Dye-only ctr=–
FC(F)(F)c1ccc(-c2nnc(-c3ccccn3)c(-c3ccccn3)n2)nc1	–	–	–	–	·
Cc1cccc(NC(=O)CSc2nncn2-c2ccccn2)c1	–	–	–	–	·
Cc1ccc(C)c(NC(=O)CCc2ccc(C)o2)c1	–	–	–	–	·
O=C1c2cccc3c(O)ccc(c23)C(=O)N1c1ccc(Cl)cc1	–	–	39	532	–
O=C(Cn1ccc(NC(=O)OCc2ccccc2)nc1=O)NCc1ccc2c(c1)OCO2	–	–	–	–	·
CN1C(C(=O)NCc2cccc(Br)c2)CC2Cn3c(nc4cc5ccccc5cc43)C21 (stereo unspecified)	–	–	–	–	·
Cc1nc2c(-c3ccc(Cl)cc3)cnn2c(N)c1-c1ccc(F)cc1	–	–	–	–	·
CN1C(=O)/C(=C\C=C2/CCCN2C)N(C)C1=S	–	–	–	–	·
